Measurements as given in PubChem BioAssay.
Inconclusive results are not listed. Calls of active or inactive are those of the source.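 Rule for the calls, unless noted: active = aptamer binding inhibition above 30%, about 3 SD of noise from non-fluorescent compounds; inactive = inhibition at or below 30%.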 Peptide text beside a SMILES is read from it.

How the values were obtained:
[1] = rapamycin-like changes in RPL19A-GFP expression – cell-based, S. cerevisiae, multiplex flow cytometry, primary screen (AID 1862; in the data active = percent of DMSO control GFP below about 86%;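 note: lower values mimic rapamycin by blocking the RPL19A rise seen in DMSO cells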); details: S. cerevisiae RPL19A-GFP strain, flow cytometry fluorescence, 3 h; at 10 µM; stronger effect = lower value
[2] = TOR pathway GLN3 branch reporter MEP2-GFP changes – S. cerevisiae, multiplex flow cytometry, primary screen (AID 1867;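 active = GFP response, as percent of the DMSO control, above the screen-wide mean plus 3 SD, about 139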;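 note: median GFP channel fluorescence of barcode-gated MEP2-GFP cells measured by flow cytometry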); details: S. cerevisiae MEP2-GFP strain, 3 h, at 10 µM, stronger effect = higher value, 100% means same as DMSO wells
[3] = TOR pathway RTG branch CIT2 reporter changes – S. cerevisiae, GFP fusion, multiplex flow cytometry, primary screen (AID 1870;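 active = percent response above a set limit, the screen-wide mean plus 3 SD, cut at about 130% in these data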;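 note: barcoded CIT2-GFP strain pooled with four other GFP strains with rapamycin as positive control; median GFP fluorescence per well over plate mean of DMSO wells so 100% = DMSO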); details: S. cerevisiae CIT2-GFP expression, 3 h, at 10 µM, stronger effect = higher value
[4] = TOR pathway LAP4-GFP level changes – S. cerevisiae, multiplex flow cytometry, primary screen (AID 1873;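 active = GFP signal, as percent of the solvent control, above the screen mean plus 3 SD, about 149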); details: S. cerevisiae LAP4-GFP expression, 3 h, at 10 µM, stronger effect = higher value
[5] = yeast AGP1-GFP level changes, GLN3 branch – cell-based, multiplex flow cytometry, S. cerevisiae, primary screen (AID 1887;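 active = GFP signal above the screen-wide mean plus 3 SD, that is over about 124.5% of the solvent control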;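 note: AGP1-GFP fusion strain of S. cerevisiae within a five-strain barcoded multiplex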); details: 3 h, at 10 µM, stronger effect = higher value
[6] = reduced mouse 2C T cell binding to pMHC/ICAM-1 vesicles – MLPCN validation set, flow cytometry, LFA-1/ICAM-1 modulator project, pilot screen (AID 2523;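 active = response below a set limit, under 55% cells CD8-positive and vesicle-bound, and CD8 cells' 90th-percentile brightness under 279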;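 for vesicle binding response: mean PE anti-B7-1 fluorescence of CD8+ cells relative to row control; 100% = QL9-loaded vesicles with DMSO vehicle in the same plate row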); details: 2C mouse CD8+ T cells, at 7 µM, stronger effect = lower value; double positive events: measured here: CD8+/vesicle+ event percentage
[7] = molecular target: Integrin beta-1 (Homo sapiens) + Integrin alpha-4 (Homo sapiens) (UniProt P13612+P05556); assay: alpha4beta1 integrin LIBS antibody binding reduction – U937 cells, HUTS-21 mAb, flow cytometry, validation set, VLA-4 allosteric modulator project, pilot screen (AID 2674;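 active = inhibition above 50%, about 3 SD of the validation set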;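 note: antibody binding induced by the VLA-4 ligand LDV present at three times its Kd; 0% = LDV ligand with antibody and no compound and 100% = antibody without LDV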); details: HUTS-21 LIBS mAb binding, at 6.7 µM, stronger effect = higher value, binding induced by LDV ligand
[8] = calorie-restriction mimetic ROS inhibitors, yeast – validation compound set, pilot screen (AID 2706;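 active = superoxide response below 65% of plate, a cut near 3 SD across the whole screen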;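 note: yeast exposed to compound for one week at 30 degrees C before staining; 100% = mean of all compound wells on the same plate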); details: S. cerevisiae aging, superoxide DHE fluorescence; at 10 µM; stronger effect = lower value
[9] = molecular target: Beta-adrenergic receptor kinase 1 (Homo sapiens) (UniProt P25098); assay: GRK2 binders displacing RNA aptamer, biochemical, validation, human GRK2, bead flow cytometry (AID 488806); details: bead-bound GRK2, FAM-aptamer displacement, at 10 µM, stronger effect = higher value
[10] = molecular target: Beta-2 adrenergic receptor (Homo sapiens) (UniProt P07550); assay: agonist-induced loss of surface beta2AR – cell-based, FAP fluorogen, flow cytometry, validation set, pilot screen (AID 504459;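 active = percent response above 42, roughly 3 SD of non-fluorescent test compounds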;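 note: agonist-driven loss of surface beta2AR via internalization measured by FAP dye flow cytometry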); details: Am2.2-beta2AR cells, at 10 µM, stronger effect = higher value
[11] = molecular target: AP-2 complex subunit beta (Homo sapiens) (UniProt P63010); assay: beta-arrestin/AP2 interaction blockers – biochemical, validation set, GST-AP2 beads, flow cytometry, pilot screen (AID 504541;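 active = inhibition above 54%, about 3 SD of non-fluorescent compounds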;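 note: AP2 carries R879A mutation and is captured from E. coli lysate; bead-bound FITC arrestin peptide fluorescence measuring arrestin peptide binding to AP2; 0% = DMSO wells and 100% = excess unlabeled arrestin peptide control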); details: FITC arrestin peptide, at 10 µM, stronger effect = higher value, AP2 beta2 appendage fragment, R879A mutant
[12] = cytosolic pH regulators acting via V-ATPase – S. cerevisiae, pHLuorin, HTS validation (AID 504600; in the data active = response above about 15%;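 note: plate controls were DMSO for no effect and reference compound for full effect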); details: V-ATPase proton transport, at 10 µM, stronger effect = higher value
[13] = test system: anti-desmoglein-3 scFv antibody binding to human DSG3; assay: blockers of pathogenic pemphigus antibody–desmoglein-3 binding – biochemical, validation compound set, bead-based, flow cytometry, pilot screen (AID 588368;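 active = binding below the plate cutoff, the plate median minus 3 SD, with a reading above zero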;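 note: signal is the median channel fluorescence of bead-bound GFP antibody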); details: Protein G beads, DSG3-Fc, scFv-GFP binding, at 10 µM, stronger effect = lower value
[14] = Nile Red efflux blockade in pump-expressing yeast – validation compound set, multiplex, phenotypic, pilot screen (AID 588506;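 active = efflux inhibition above 0.42, the validation set average plus 4 SD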;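 note: Nile Red retained in cells so higher fluorescence means more efflux inhibition; 0 = negative control wells and 1 = enniatin B 25 µM full block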); details: S. cerevisiae pump-expressing triplex, Nile Red efflux flow cytometry; at 10 µM; stronger effect = higher value; the pumps come from Candida albicans
[15] = molecular target: ATP-binding cassette sub-family B member 6 (Homo sapiens) (UniProt Q9NP58); assay: blockers of ABCB6-driven porphyrin uptake – K562-ABCB6 cells, flow cytometry, validation set, pilot screen (AID 588550;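 active = inhibition above the screen-wide mean plus 3 SD, about 51%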;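 note: 0% = DMSO wells and 100% = benzethonium chloride 70 µM positive control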); details: K562-ABCB6 porphyrin accumulation, 1 h, at 10 µM, stronger effect = higher value
[16] = AML differentiation inducers, ER-HoxA9 marrow cells – cell-based, GFP/MAC1 double positive, flow cytometry, validation set, primary screen (AID 588685;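 active = differentiation response of at least 50%, scaled between solvent and reference control, from cells with both markers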;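 note: compound exposure lasts four days before antibody staining and flow analysis; 0% = DMSO wells and 100% = 5 µM fulvestrant positive control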); details: stronger effect = higher value, normalized: vehicle 0, fulvestrant 100

Chain of ATP-binding cassette sub-family B member 6 (Homo sapiens) (Q9NP58 whole entry, looked up): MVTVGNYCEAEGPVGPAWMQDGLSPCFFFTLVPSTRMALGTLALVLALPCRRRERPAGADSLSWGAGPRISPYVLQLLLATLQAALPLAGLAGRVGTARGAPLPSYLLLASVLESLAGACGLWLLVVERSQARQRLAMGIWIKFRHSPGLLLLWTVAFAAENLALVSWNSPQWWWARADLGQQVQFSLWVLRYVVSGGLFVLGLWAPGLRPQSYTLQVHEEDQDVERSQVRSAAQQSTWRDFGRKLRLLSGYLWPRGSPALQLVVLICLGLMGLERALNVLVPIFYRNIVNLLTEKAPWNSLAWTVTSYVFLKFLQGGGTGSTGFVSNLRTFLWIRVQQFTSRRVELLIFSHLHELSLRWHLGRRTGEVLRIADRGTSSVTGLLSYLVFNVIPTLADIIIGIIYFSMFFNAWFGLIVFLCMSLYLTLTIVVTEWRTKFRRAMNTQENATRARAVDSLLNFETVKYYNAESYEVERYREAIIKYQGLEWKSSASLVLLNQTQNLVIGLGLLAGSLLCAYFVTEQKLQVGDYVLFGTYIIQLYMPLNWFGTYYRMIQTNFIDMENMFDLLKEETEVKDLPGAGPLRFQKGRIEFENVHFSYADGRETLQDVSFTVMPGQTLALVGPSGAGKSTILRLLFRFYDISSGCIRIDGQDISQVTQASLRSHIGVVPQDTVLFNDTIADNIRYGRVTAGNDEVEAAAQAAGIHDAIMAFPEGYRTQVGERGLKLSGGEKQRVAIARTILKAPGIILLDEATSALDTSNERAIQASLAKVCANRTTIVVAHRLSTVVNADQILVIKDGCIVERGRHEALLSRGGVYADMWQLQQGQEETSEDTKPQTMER
Chain of AP-2 complex subunit beta (Homo sapiens) (P63010 whole entry, looked up, the tested form may be a part, one chain of several): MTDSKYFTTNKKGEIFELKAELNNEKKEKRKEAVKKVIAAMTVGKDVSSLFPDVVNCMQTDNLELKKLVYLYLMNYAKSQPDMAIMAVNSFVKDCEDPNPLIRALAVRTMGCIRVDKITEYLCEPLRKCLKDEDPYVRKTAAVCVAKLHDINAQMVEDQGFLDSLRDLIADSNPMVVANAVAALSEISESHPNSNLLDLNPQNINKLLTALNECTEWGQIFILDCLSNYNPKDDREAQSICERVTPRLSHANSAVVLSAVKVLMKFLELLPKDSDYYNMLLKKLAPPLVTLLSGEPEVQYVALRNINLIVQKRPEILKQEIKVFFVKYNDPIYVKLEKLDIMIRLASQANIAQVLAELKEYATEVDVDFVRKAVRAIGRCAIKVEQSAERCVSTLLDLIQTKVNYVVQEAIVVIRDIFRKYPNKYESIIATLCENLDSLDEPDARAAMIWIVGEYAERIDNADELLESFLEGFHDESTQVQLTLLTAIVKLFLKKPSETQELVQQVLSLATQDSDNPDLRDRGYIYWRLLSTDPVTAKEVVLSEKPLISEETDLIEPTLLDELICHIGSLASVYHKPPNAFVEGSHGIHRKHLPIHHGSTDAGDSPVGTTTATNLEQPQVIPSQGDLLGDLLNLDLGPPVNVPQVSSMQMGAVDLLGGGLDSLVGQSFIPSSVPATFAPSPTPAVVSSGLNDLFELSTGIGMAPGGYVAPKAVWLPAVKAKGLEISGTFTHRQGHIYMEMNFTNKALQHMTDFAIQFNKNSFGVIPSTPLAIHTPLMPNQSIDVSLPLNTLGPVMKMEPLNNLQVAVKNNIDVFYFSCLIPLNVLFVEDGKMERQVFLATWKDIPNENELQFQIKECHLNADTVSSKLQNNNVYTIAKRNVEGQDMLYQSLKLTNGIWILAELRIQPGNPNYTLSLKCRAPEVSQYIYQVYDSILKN
Chain of Beta-adrenergic receptor kinase 1 (Homo sapiens) (P25098 whole entry, looked up): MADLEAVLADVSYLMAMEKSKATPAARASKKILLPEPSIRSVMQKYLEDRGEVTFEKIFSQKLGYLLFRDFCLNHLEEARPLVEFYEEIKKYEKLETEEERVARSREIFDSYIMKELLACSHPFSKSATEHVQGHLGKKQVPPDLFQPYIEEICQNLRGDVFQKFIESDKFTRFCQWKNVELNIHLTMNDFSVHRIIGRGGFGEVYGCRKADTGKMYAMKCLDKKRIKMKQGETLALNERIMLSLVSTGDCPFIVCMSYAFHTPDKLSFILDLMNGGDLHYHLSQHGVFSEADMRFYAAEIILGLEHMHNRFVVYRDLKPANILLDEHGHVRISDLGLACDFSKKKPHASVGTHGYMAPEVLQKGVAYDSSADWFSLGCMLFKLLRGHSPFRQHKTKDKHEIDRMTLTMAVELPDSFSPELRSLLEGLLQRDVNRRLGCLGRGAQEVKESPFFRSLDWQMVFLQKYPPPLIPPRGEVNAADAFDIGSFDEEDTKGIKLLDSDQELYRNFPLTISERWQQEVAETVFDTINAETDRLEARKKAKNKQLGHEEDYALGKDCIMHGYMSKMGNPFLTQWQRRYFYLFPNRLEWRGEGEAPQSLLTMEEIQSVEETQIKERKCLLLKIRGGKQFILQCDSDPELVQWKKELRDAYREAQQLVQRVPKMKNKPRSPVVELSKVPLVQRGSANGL
Chain of Beta-2 adrenergic receptor (Homo sapiens) (P07550 whole entry, looked up): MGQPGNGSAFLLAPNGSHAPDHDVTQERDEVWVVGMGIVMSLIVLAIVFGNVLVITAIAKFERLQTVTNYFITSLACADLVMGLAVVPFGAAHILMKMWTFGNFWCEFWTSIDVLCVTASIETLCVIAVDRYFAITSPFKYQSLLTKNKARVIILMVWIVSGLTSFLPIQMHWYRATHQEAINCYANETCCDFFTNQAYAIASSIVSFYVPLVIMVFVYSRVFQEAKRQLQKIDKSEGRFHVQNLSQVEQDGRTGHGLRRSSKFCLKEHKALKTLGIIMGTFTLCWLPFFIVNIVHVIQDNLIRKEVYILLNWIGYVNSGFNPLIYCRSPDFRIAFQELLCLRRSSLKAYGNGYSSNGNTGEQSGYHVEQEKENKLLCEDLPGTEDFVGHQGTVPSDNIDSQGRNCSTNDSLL
Chain of Integrin beta-1 (Homo sapiens) + Integrin alpha-4 (Homo sapiens) (P05556 whole entry, looked up): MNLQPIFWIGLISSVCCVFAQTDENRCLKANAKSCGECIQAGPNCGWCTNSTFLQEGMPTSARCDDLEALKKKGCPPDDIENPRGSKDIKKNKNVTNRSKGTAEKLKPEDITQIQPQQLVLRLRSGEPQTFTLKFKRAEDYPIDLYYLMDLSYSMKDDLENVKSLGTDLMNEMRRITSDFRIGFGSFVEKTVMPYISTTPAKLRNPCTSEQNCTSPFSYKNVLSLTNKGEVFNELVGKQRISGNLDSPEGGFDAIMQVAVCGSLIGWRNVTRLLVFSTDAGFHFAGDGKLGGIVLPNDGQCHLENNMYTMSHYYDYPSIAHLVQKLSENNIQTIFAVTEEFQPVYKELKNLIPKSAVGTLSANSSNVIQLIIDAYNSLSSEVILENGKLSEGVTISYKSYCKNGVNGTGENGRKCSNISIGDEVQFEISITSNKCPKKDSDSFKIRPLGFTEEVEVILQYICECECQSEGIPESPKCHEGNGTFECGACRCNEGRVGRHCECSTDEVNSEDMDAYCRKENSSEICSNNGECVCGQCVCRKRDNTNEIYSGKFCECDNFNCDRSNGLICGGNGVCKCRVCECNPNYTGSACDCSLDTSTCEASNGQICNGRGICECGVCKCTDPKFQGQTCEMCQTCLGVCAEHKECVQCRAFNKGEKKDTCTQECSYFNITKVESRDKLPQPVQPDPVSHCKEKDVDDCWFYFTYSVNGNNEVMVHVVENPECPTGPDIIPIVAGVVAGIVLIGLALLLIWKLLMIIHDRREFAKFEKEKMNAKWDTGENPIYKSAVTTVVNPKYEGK
Chain of Integrin beta-1 (Homo sapiens) + Integrin alpha-4 (Homo sapiens) (P13612 whole entry, looked up): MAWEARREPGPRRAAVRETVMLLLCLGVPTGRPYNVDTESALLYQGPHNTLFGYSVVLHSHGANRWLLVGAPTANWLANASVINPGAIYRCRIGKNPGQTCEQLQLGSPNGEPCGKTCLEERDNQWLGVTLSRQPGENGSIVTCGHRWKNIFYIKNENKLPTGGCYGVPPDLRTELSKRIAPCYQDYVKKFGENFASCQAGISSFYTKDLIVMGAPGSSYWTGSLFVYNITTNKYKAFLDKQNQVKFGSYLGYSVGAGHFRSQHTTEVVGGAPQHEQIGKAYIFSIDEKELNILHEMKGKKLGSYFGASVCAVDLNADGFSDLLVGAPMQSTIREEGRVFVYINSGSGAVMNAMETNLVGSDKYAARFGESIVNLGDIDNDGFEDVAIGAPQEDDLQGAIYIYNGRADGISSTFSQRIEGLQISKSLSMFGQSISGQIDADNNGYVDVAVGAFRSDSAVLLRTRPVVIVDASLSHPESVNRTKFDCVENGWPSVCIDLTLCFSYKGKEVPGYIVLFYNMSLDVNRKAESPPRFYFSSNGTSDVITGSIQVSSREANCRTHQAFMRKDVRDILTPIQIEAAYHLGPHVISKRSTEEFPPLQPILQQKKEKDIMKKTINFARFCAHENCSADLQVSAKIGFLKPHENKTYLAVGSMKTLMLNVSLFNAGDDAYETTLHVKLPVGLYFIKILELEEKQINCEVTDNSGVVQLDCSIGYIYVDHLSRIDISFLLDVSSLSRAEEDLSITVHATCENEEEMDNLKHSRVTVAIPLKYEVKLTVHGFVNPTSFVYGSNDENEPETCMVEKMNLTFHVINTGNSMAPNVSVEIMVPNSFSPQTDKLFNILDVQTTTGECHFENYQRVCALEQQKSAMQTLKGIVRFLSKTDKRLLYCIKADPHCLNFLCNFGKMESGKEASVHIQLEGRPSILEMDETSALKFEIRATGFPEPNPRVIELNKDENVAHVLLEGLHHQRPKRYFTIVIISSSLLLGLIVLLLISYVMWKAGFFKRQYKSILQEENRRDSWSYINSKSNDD

CC1(C)CC(=O)c2cn3c(nc2C1)nc1ccccc13
55.9%: double positive events [6]
inactive: percent of DMSO control GFP [1] 102% | GFP response vs DMSO [2] 97.7% | percent response of DMSO control [3] 104% | GFP response vs DMSO [4] 99.1% | GFP response, % of DMSO [5] 102% | vesicle binding response [6] 104% | inhibition [7] 9.63% | superoxide response (% of plate) [8] 107% | aptamer binding inhibition [9] -1% | response [10] -25.5% | inhibition [11] 17% | response [12] 3.76% | binding (% of control) [13] 103% | efflux inhibition (fraction of control) [14] -0.12 | inhibition [15] -6% | differentiation response [16] -6.03%

NC(=O)c1cnccn1
inactive: percent of DMSO control GFP [1] 101% | GFP response vs DMSO [2] 110% | percent response of DMSO control [3] 92.5% | GFP response vs DMSO [4] 110% | GFP response, % of DMSO [5] 111% | vesicle binding response [6] 240% | inhibition [7] 10.8% | superoxide response (% of plate) [8] 102% | aptamer binding inhibition [9] 9% | response [10] -6.65% | inhibition [11] -9.13% | response [12] 11.1% | binding (% of control) [13] 102% | efflux inhibition (fraction of control) [14] -0.09 | inhibition [15] 2% | differentiation response [16] 25.6%
60.5%: double positive events [6]

CN(CCO)CC(O)Cn1cnc2c1c(=O)n(C)c(=O)n2C (configuration not stated) (tested in a mixture with another compound)
62.5%: double positive events [6]
inactive: percent of DMSO control GFP [1] 101% | GFP response vs DMSO [2] 109% | percent response of DMSO control [3] 100% | GFP response vs DMSO [4] 106% | GFP response, % of DMSO [5] 112% | vesicle binding response [6] 211% | inhibition [7] 14.2% | superoxide response (% of plate) [8] 93.2% | aptamer binding inhibition [9] -1% | response [10] -18.1% | inhibition [11] -3.41% | response [12] -1.98% | binding (% of control) [13] 103% | efflux inhibition (fraction of control) [14] -0.09 | inhibition [15] 7% | differentiation response [16] -3.02%

CC(=O)CCCCn1c(=O)c2c(ncn2C)n(C)c1=O
active: efflux inhibition (fraction of control) [14] 0.49
inactive: percent of DMSO control GFP [1] 103% | GFP response vs DMSO [2] 96.2% | percent response of DMSO control [3] 106% | GFP response vs DMSO [4] 82.2% | GFP response, % of DMSO [5] 97.5% | vesicle binding response [6] 162% | inhibition [7] 12% | superoxide response (% of plate) [8] 102% | aptamer binding inhibition [9] 2% | response [10] -1.49% | inhibition [11] 4.72% | response [12] 0.63% | binding (% of control) [13] 95.5% | inhibition [15] -3% | differentiation response [16] 20.8%
57.8%: double positive events [6]

CC(=O)NC(CC(C)C)C(=O)NC(Cc1ccccc1)C(N)=O (stereo not drawn) (Ac-Leu-Phe-NH2; configuration not given here)
60.5%: double positive events [6]
inactive: percent of DMSO control GFP [1] 101% | GFP response vs DMSO [2] 107% | percent response of DMSO control [3] 98.6% | GFP response vs DMSO [4] 111% | GFP response, % of DMSO [5] 103% | vesicle binding response [6] 128% | inhibition [7] 20.4% | superoxide response (% of plate) [8] 91.8% | aptamer binding inhibition [9] 2% | response [10] 4.73% | inhibition [11] -15.5% | response [12] -1.63% | binding (% of control) [13] 103% | efflux inhibition (fraction of control) [14] -0.13 | inhibition [15] 13% | differentiation response [16] -4.57%

CCN(CCCCOC(=O)c1ccc(OC)c(OC)c1)C(C)Cc1ccc(OC)cc1 (configuration not stated)
inactive: percent of DMSO control GFP [1] 102% | GFP response vs DMSO [2] 99.6% | percent response of DMSO control [3] 102% | GFP response vs DMSO [4] 104% | GFP response, % of DMSO [5] 117% | vesicle binding response [6] 194% | inhibition [7] 22.7% | superoxide response (% of plate) [8] 103% | aptamer binding inhibition [9] 4% | response [10] -26.8% | inhibition [11] 3.32% | response [12] 0.12% | binding (% of control) [13] 103% | efflux inhibition (fraction of control) [14] -0.09 | inhibition [15] 6% | differentiation response [16] -5.97%
62.7%: double positive events [6]
